Compound activity: PubChem BioAssay, National Center for Advancing Translational Sciences (NCATS)
BCR signal inh: qHTS Assay to Find Inhibitors of Chronic Active B-Cell Receptor Signaling. Potency, µM (highest dose often 46.1 µM), without a hit: at the highest dose activity change, negative = inhibition, usual class: inhibitors. 340,000 compounds, 0.05% hits. ABC-DLBCL IkBa-CBG/CBR reporter, luminescence ratio, 4 h; active = well fitted inhibition curve with a large enough effect in the signal ratio, with a control signal flat, not every such curve was filed as active; inconclusive = small, poorly fitted or top-dose-only effect, or effect the other way, or a change in a side signal; the % refers to the signal ratio;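 also: potency is read from the fitted curve at half-maximal effect; plate controls were basal doxycycline-induced cells for no effect and cells given 10 µM MG132 for full effect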
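Doxycycline induced both beetle luciferases in TMD8 lymphoma cells; IKK-driven degradation limits the IkappaBalpha-fused green signal, while red luminescence normalises for cell number and nonspecific effects. Compounds tested up to 46 uM, 4 hrs.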
MCF10A rerep: A quantitative high throughput screen for small molecules that induce DNA re-replication in MCF 10a normal breast cells. AID 624296, 2012. MCF 10A DNA re-replication, Hoechst nuclear intensity, 48 h. Potency, µM (highest dose often 46.1 µM), inactives show at the highest dose activity, positive = re-replication, actives largely listed as activators. 350,000 compounds, 2.9% hits; also: potency is read from the fitted curve at half-maximal effect; % of control where 0% means no effect; nearly all actives have a fitted effect of over 50% in size
IL1B secr inh: qHTS for Inhibitors of Inflammasome Signaling: IL-1-beta AlphaLISA Primary Screen; AID 743279, 2014; THP-1 LPS/ATP IL-1B secretion, AlphaLISA, 16 h; active compounds read low; 360,000 compounds, 4.7% hits; activity change, % at 57.5 µM; in the data active = activity change below about -50%; inconclusive = mostly about -30% to -49%; also: % is scaled to controls: 0 for no effect and ±100 for the full control effect
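Secreted IL-1B measured by AlphaLISA bead assay after 16 h compound exposure of THP-1 cells; compounds (final up to 57.5 uM) added 1 h before LPS (250 ng/mL) and ATP (1.25 mM) stimulation; lower signal means less secretion.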
SW480 rereplic: A quantitative high throughput screen for small molecules that induce DNA re-replication in SW480 colon adenocarcinoma cells; 340,000 compounds, 1.8% hits; Potency, µM (titrated, usually from 46.1 µM), inactives show top-dose re-replication activation, most hits filed as activators; SW480 DNA re-replication, Hoechst DNA content imaging, 48 h; also: potency is read from the fitted curve at half-maximal effect; % of control where 0% means no effect; nearly all actives have a fitted effect of over 55% in size
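Readout is total intensity of Hoechst-stained nuclei, excited at 405 nm and collected at 500-530 nm. Compound treatment lasted 48 hr at 37 C in 5% CO2 before staining.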
DT40 TDP1 no CPT: qHTS for Inhibitors of human tyrosyl-DNA phosphodiesterase 1 (TDP1): qHTS in cells in absence of CPT | 420,000 compounds, 15% hits | Potency, µM (top dose mostly 46.2 µM), for the others: at the highest dose activity change, negative = growth inhibition, hits mostly inhibitors | DT40 Tdp1-/- hTDP1 cells, no CPT, ATP luminescence, 48 h; also: potency is read from the fitted curve at half-maximal effect; % is scaled to controls: 0 for no effect and ±100 for the full control effect; nearly all actives have a fitted effect of over 55% in size
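Readout: luminescence from CellTiter-Glo after 30 min in the dark at RT. Cells: DT40 Tdp1-/- with stable hTDP1, 400/well. Exposure: compounds alone, ≥48 hr, 37 °C.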
TDP1 cell CPT: qHTS for Inhibitors of human tyrosyl-DNA phosphodiesterase 1 (TDP1): qHTS in cells in presence of CPT. chicken DT40 Tdp1-/-;hTDP1 cells + 20 nM CPT, ATP luminescence, 48 h. Potency, µM (doses to about 46.2 µM), without a hit: top-dose activity change, negative = growth inhibition, usual class: inhibitors. 420,000 compounds, 12% hits. AID 686979, 2013; also: potency is read from the fitted curve at half-maximal effect; % is scaled to controls: 0 for no effect and ±100 for the full control effect; nearly all actives have a fitted effect of over 55% in size
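Cell growth measured by CellTiter-Glo luminescence after a minimum 48 h, 37 C compound exposure with 20 nM CPT in Tdp1-knockout DT40 cells stably expressing hTDP1, seeded 400/well; qHTS titration format.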
* = called active by the depositor. Shown are actives, neighbours in structure and some others; about 19% of the full set was active somewhere. Unless noted, calls follow the shape of the dose curve; as a rule, active = well fitted curve in the direction sought with a large enough effect; inconclusive = small, poorly fitted or top-dose-only effect, or another doubt; inactive = no such curve, though single readings can be large; an effect the other way counts as inactive or inconclusive.

For Cc1cc(NC(=O)CSc2nc(-c3ccco3)cc(C(F)(F)F)n2)no1 the results were BCR signal inh inconclusive, MCF10A rerep 3.26µM*, IL1B secr inh 61.9, SW480 rereplic 0.731µM*, DT40 TDP1 no CPT 0.731µM* and TDP1 cell CPT 0.581µM*.
`CCN(CC)CCNC(=O)Cn1c(=O)c2cccn2c2ccc(F)cc21` gave BCR signal inh 9.0%, MCF10A rerep -8.1%, IL1B secr inh -6.2, SW480 rereplic 3.5%, DT40 TDP1 no CPT 1.7% and TDP1 cell CPT 8.3%.
`Cc1ccc(C(=O)C2CC2)cc1C` gave MCF10A rerep 0.9%, IL1B secr inh -2.6, SW480 rereplic 7.7%, DT40 TDP1 no CPT -3.7% and TDP1 cell CPT -4.7%.
`Cc1cccc(CCNC(=O)C2CC(O)CN2C(=O)Nc2ccccc2)c1` (configuration not stated) gave IL1B secr inh 5.4, DT40 TDP1 no CPT 0.2% and TDP1 cell CPT -2.7%.
For COc1ccc(Cc2noc(CN3CCN(Cc4cccc(Cl)c4)CC3)n2)cc1OC the results were BCR signal inh inconclusive, MCF10A rerep 0.3%, IL1B secr inh -5.2, SW480 rereplic -6.9%, DT40 TDP1 no CPT 10.3µM* and TDP1 cell CPT inconclusive.
Screening O=C(NNc1nc2cc3c(cc2s1)OCO3)c1ccc(F)cc1 returned BCR signal inh -2.7%, MCF10A rerep 4.3%, IL1B secr inh -9.0, SW480 rereplic -3.9%, DT40 TDP1 no CPT -15.8% and TDP1 cell CPT -21.3%.
Screening CCN(CC)c1ccc(/C=C/c2cc(Cl)nc3ccccc23)cc1 returned DT40 TDP1 no CPT 15.8µM* and TDP1 cell CPT inconclusive.
For CC1(C)Cc2c(C#N)c(N3CCN(C(=O)c4ccco4)CC3)nc(-c3ccco3)c2CS1 the results were BCR signal inh inconclusive, MCF10A rerep inconclusive, IL1B secr inh -4.1, SW480 rereplic inconclusive, DT40 TDP1 no CPT inconclusive and TDP1 cell CPT -29.7%.
CN(C)c1ccc(-c2ccnc3c2CC(C)(C(=O)NCCC(F)(F)F)O3)cc1 (configuration not stated) was read as IL1B secr inh -16.6, DT40 TDP1 no CPT 5.8µM* and TDP1 cell CPT 7.31µM*.
For CC[C@@H](C)[C@H]1O[C@]2(CC[C@@H]1C)C[C@@H]1C[C@H](C/C=C(/C)[C@H](O[C@@H]3C[C@H](OC)[C@H](O[C@@H]4C[C@H](OC)[C@@H](O)[C@H](C)O4)[C@H](C)O3)[C@@H](C)/C=C\C=C3CO[C@@H]4[C@H](O)C(C)=C[C@@H](C(=O)O1)[C@]34O)O2 (tested in a mixture with another compound) the results were DT40 TDP1 no CPT inconclusive and TDP1 cell CPT 11.9µM*.
`CS(=O)(=O)N1CCc2cc(C(=O)Nc3ccc(COCC(F)(F)F)cc3)ccc21` gave BCR signal inh -9.9%, MCF10A rerep 11.2%, IL1B secr inh 2.4, SW480 rereplic -25.5%, DT40 TDP1 no CPT inconclusive and TDP1 cell CPT 18.4µM*.
Cc1ccc(NC(=O)C2CCN(C(=O)c3ccco3)CC2)cc1C was read as BCR signal inh -1.7%, MCF10A rerep -3.3%, IL1B secr inh -17.3, SW480 rereplic -17.9%, DT40 TDP1 no CPT -1.1% and TDP1 cell CPT -4.1%.
CCN=C1S/C(=C\c2ccc(O)c(OCC)c2)C(=O)N1CC was read as BCR signal inh -2.3%, MCF10A rerep inconclusive, IL1B secr inh inactive, SW480 rereplic inconclusive, DT40 TDP1 no CPT 20.6µM* and TDP1 cell CPT 25.9µM*.
For CCn1cc(C(=O)O)c(=O)c2cc(F)c(N3CCN(C(=S)NC(=O)c4c(OC)cccc4OC)CC3)cc21 the results were BCR signal inh -3.9%, MCF10A rerep -10.1%, IL1B secr inh inconclusive, SW480 rereplic -42.9%, DT40 TDP1 no CPT 25.9µM* and TDP1 cell CPT 18.4µM*.
For Cn1c(O)c(N=NC(=O)CNC(=O)c2ccco2)c2ccccc21 the results were BCR signal inh 12.0%, MCF10A rerep 5.4%, IL1B secr inh 7.9, SW480 rereplic 0.2%, DT40 TDP1 no CPT -20.1% and TDP1 cell CPT -9.6%.
For O=C(Nc1ccccc1C(=O)Nc1ccccc1C(=O)O)c1ccccc1 the results were BCR signal inh -3.0%, MCF10A rerep inconclusive, IL1B secr inh 38.8, SW480 rereplic 2.1%, DT40 TDP1 no CPT 11.6µM* and TDP1 cell CPT inconclusive.
CCC(N)(C(=O)O)c1ccc(C(=O)O)cc1 (configuration not stated) was read as DT40 TDP1 no CPT -20.4% and TDP1 cell CPT inconclusive.
`COc1cccc(-c2ccc(CN3C(C(C)C)C(=O)N(Cc4cn(CCC5OCCO5)nn4)CCS3(=O)=O)cc2)c1OC` (configuration not stated) gave IL1B secr inh inconclusive, DT40 TDP1 no CPT inconclusive and TDP1 cell CPT 20.6µM*.
`CC(C)C(=O)NC(c1ccc([N+](=O)[O-])cc1)c1c(O)ccc2ccccc12` (configuration not stated) gave BCR signal inh inconclusive, MCF10A rerep inconclusive, IL1B secr inh -87.8*, SW480 rereplic 14.8%, DT40 TDP1 no CPT inconclusive and TDP1 cell CPT 17.8µM*.
Screening COc1cc(=O)n2c(c1C(=O)NCc1nccs1)CCN(Cc1ccccc1F)CC2 returned DT40 TDP1 no CPT -14.5% and TDP1 cell CPT -2.6%.
CC1CCCN(C(=O)c2ccc(-c3ccccc3Cl)o2)C1 (configuration not stated) was read as BCR signal inh inconclusive, MCF10A rerep inconclusive, IL1B secr inh -17.2, SW480 rereplic -58.9%, DT40 TDP1 no CPT inconclusive and TDP1 cell CPT 11.6µM*.
For COc1cccc(NC(=O)n2ncc3c(C)cccc32)c1 the results were BCR signal inh inconclusive, MCF10A rerep 0.1%, IL1B secr inh 8.9, SW480 rereplic -5.8%, DT40 TDP1 no CPT inconclusive and TDP1 cell CPT inconclusive.
For Cn1c(=O)c2c(ncn2CC(=O)N2CCCc3ccccc32)n(C)c1=O the results were BCR signal inh 1.2%, MCF10A rerep -0.3%, IL1B secr inh -11.2, SW480 rereplic 1.2%, DT40 TDP1 no CPT -4.2% and TDP1 cell CPT -9.1%.
For Cc1onc(-c2ccccc2Cl)c1C(=O)N/N=C(\N)COc1ccc(Cl)cc1 the results were BCR signal inh inconclusive, MCF10A rerep 15.3%, IL1B secr inh -12.5, SW480 rereplic -0.8%, DT40 TDP1 no CPT 13µM* and TDP1 cell CPT 23.1µM*.
Screening O=C(CCCCCN1C(=O)[C@@H]2Cc3ccccc3CN2C1=O)Nc1cccc(F)c1 returned BCR signal inh inconclusive, MCF10A rerep 10.7%, IL1B secr inh -3.6, SW480 rereplic -2.3%, DT40 TDP1 no CPT 14.6µM* and TDP1 cell CPT inconclusive.
